Only some compounds are listed: those with a hit (about 14% of all), similar ones and a draw of the others.
USP30 block: human USP30 deubiquitinase inhibition; Q70CQ3; purified USP30, Ub-rhodamine cleavage fluorescence; inhibition, % at 25 µM; 47,000 compounds, 5.3% hits; AID 1645860
USP8 block: blocks human USP8 ubiquitin-rhodamine cleavage | P40818 | purified USP8, Ub-rhodamine cleavage fluorescence, 30 min | inhibition, % at 20 µM | 47,000 compounds, 4.2% hits | AID 1645853
USP28 block: human USP28 deubiquitinase inhibition | AID 1645857 | inhibition, % at 25 µM | purified USP28, Ub-rhodamine cleavage fluorescence, 30 min | 47,000 compounds, 3% hits
USP17 inh: inhibitors of human USP17 deubiquitinase. inhibition, % at 50 µM. 47,000 compounds, 6.5% hits. A8MUK1. purified USP17, Ub-rhodamine cleavage fluorescence, 3 h
* marks the source's active call; other numbers are inactive results; x = no result shown. Cut-off read from the data, not from the text of the source: active = inhibition above about 30%; inactive = the rest.

SMILES	USP30 block	USP8 block	USP28 block	USP17 inh
CC1CCN(S(=O)(=O)c2cc(C(=O)N3CCCCC3)n(C)c2)CC1	-15	7	-15	-4
Oc1ccc(-c2nc3c4cnn(-c5ccc(Cl)cc5)c4ncn3n2)cc1	x	-7	x	32*
O=C(Cn1cnc(S(=O)(=O)N2CCCCC2)c1)Nc1ccc2c(c1)OCO2	-23	59*	-2	35*
O=C(c1nnn(-c2ccc(F)cc2)n1)N1CCN(c2ccccc2O)CC1	17	16	1	2
O=C(Nc1ccc(F)cc1)N1C[C@@H]2c3nccn3-c3ccccc3[C@@H]2C1	-5	-5	-13	-8
CCOC(=O)Cn1c(=O)n(Cc2ccccc2)c(=O)c2ccccc21	-8	2	-11	-12
Cc1cc(C)cc(-n2ccnc(SCC(=O)Nc3cccc(Cl)c3)c2=O)c1	54*	-4	20	34*
CCn1cc(S(=O)(=O)NCc2cc(F)cc(F)c2)c2cccnc21	-44	48*	11	37*
O=C(Nc1ccc(Br)cc1)C1C2C=CC3(O2)C1C(=O)N(CCc1ccccc1)C3C(=O)NC1CCCCC1 (stereo not given)	16	5	3	10
Nc1nonc1C(=O)NCCNCc1cccc(OCc2ccc(Cl)cc2)c1	17	-3	56*	9
Cc1ccc(NC(=O)Cn2c(=O)c3cccnc3n(-c3ccccc3)c2=O)cc1	-148	8	-43	24
Cc1nn(C)cc1C(=O)N1CCC2(CC1)CC1(CO2)Nc2ccccc2-n2cccc21 (stereo not given)	-36	57*	-20	38*
Cc1cc(-c2cnc(N3CCSCC3)nc2[C@@H]2CCCO2)on1	33*	-19	0	30
Cn1c(=O)c2c(nc(SCc3nnc(-c4ccccc4)o3)n2Cc2ccc(F)cc2)n(C)c1=O	63*	-37	33*	59*
Cc1ccc(CSC2=NS(=O)(=O)c3ccccc3N2)cc1	20	15	57*	17
O=C(c1ccc(Cl)cc1)N1CCN(Cc2noc3ccccc23)CC1	18	4	7	7
CC(C)c1noc(-c2ccnc(-n3cnc(C(=O)N4CCOCC4)c3)c2)n1	8	0	-5	-1
Cc1cnc(NC(=O)c2ccccc2-c2ccc(C(F)(F)F)cc2)s1	14	11	9	12
COc1ccccc1-c1nc(-c2nnn(Cc3ccccc3)c2C)no1	27	8	45*	24
Cc1cnc(C(=O)Nc2ccnn2C2CCCC2)cn1	2	-18	4	-9
Cc1ccc(CN(C(=O)C2CCCCC2)c2nc3nc(C)c(C)c(=O)n3[nH]2)cc1	4	-120	-3	-13
CC1(C)C[C@@H](O)[C@]2(C)CC[C@]3(C)C(=CCC4[C@@]5(C)CC[C@H](O)[C@](C)(CO)[C@@H]5CC[C@]43C)[C@@H]2C1 (stereo not given in full)	43*	3	4	53*
O=C(NCC1CCCCC1)C1CCN(c2cnc(N3CCCC3)nc2)CC1	6	18	-1	2
Cn1c(CCC(=O)O)nc2cc(S(=O)(=O)N3CCOCC3)ccc21	-50	-6	-12	-9
O=C(CCCc1ccccc1)Nc1nnc(C2CC(=O)N(c3ccc(Cl)cc3)C2)s1 (stereo not given)	8	0	3	1
SMILES	USP30 block	USP8 block	USP28 block	USP17 inh
O=C(NCc1ccc(F)cc1)[C@@H]1Cc2c([nH]c3ccccc23)C2c3ccccc3C(=O)N21 (stereo not given in full)	-1	9	5	22
O=C(c1cccc(F)c1)N1CCN(c2cnn3c(C4CC4)nnc3c2)CC1	-5	-1	-2	-7
CCCOc1ccc(CNC(=O)C2CCN(c3ccncc3)CC2)cc1	-6	-14	35*	-6
CCOc1ccccc1NC(=O)Cn1c(=O)n(CCC(=O)NCCc2ccc(OC)c(OC)c2)c(=O)c2ccccc21	20	22	16	14
O=c1c2ccc(Cl)cc2ncn1Cc1csc(-c2ccccc2)n1	0	17	20	27
CCc1nc(-c2cccc(-c3noc(-c4cnccn4)n3)c2)cs1	-3	-40	5	0
COc1ccc(CNC(=O)CCc2ccc3nc(NC(=O)C(C)C)sc3c2)cc1	33*	-28	0	11
O=C(Nc1ccc2c(c1)OCO2)c1noc2c1CCc1sccc1-2	-22	53*	13	12
CCc1nc(SCc2ccccc2)c2oc3ccccc3c2n1	0	-1	-7	-1
Cc1ccc(-n2ccn3c(CCC(=O)NCc4ccc(F)cc4)nnc3c2=O)cc1C	27	67*	14	-1
CC(C)NC(=O)Cn1c(-c2nc(-c3ccccc3)no2)cccc1=O	14	8	2	11
COc1cccc(-n2cnc3cc(C(=O)NCCc4ccccc4)ccc3c2=O)c1	-21	54*	0	0
CCN1CCN(CC(=O)NCCc2ccc(OC)c(OC)c2)CC1	22	19	8	13
CCN1C(=O)c2cc(NC(=O)c3ccc(F)cc3)ccc2Oc2ccccc21	23	19	45*	14
CCN(CC)CCN1C(=O)C(O)=C(C(=O)c2cc3ccccc3o2)C1c1ccco1 (stereo not given)	-8	-13	-12	-4
O=C(NC1CCSC1=O)c1cccc(C(F)(F)F)c1 (stereo not given)	15	23	4	6
COc1c(C)c2c(c(O)c1C/C=C(\C)C(O)CC(=O)O)C(=O)OC2 (stereo not given)	38*	1	12	0
O=C(Cc1ccc(F)cc1)Nc1ccc(N2CCOCC2)cc1	-15	-7	-10	-17
COc1ccc(CNCc2c(C(=O)O)n(Cc3ccc(F)cc3Cl)c3cc(C)ccc23)cc1	63*	-59	28	57*
COc1cc(C(=O)Nc2ccc3nccnc3c2)cc(OC)c1OC	-33	3	34*	18
COc1ccc(S(=O)(=O)N2CCN(c3ccnc4cc(Cl)ccc34)CC2)cc1	33*	0	0	1
c1ccc2c(Cc3nc(-c4ccncc4)no3)cccc2c1	-24	0	85*	-22
Cc1noc(C)c1S(=O)(=O)N1CCc2nc(-c3ccc(F)cc3)ncc2C1	-45	-26	-11	-26
Cc1cc(C)c(S(=O)(=O)Nc2cc(C(=O)O)ccc2N2CCN(C)CC2)c(C)c1	-24	77*	-2	9
COc1ccc(NS(=O)(=O)c2ccc(Cl)c(NC(=O)CC(=O)c3ccc([N+](=O)[O-])cc3)c2)cc1	15	37*	21	30
COCCCNc1nc(Nc2cccc(OC)c2)c2cnn(C)c2n1	-3	1	-13	-14
Cc1ccc(-c2csc(-n3ncc(C(=O)N4CCN(C(=O)Nc5cccc6ccccc56)C(C)C4)c3C(C)C)n2)cc1 (stereo not given)	-53	80*	27	63*
CN1C(=O)CC[C@]2(CNC(=O)c3ccncc3)CCC[C@@H]12	-4	1	-6	-1
COc1cc(OC)cc(-c2nc(-c3cn(-c4cccc(F)c4)nn3)no2)c1	65*	62*	22	1
Cc1ccc(NC(=O)c2cnn3c2NC(C(=O)O)=CC3/C=C/c2ccccc2)cc1 (stereo not given)	5	34*	11	19

Screening results from PubChem.
